# Assay outcomes: PubChem, Broad Institute
# MITF TRPM1 HTS: increases MITF-driven TRPM1 promoter luciferase signal. hit rate 0.75% among 300,000. AID 588334. SK-MEL-5 TRPM1-promoter luciferase, 24 h; % of positive control, neutral wells = 0. activation, % at 12.5 µM;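 active = mean activation of at least 80% with every replicate also reaching 80%; inconclusive = mean reaches 80% but some replicate falls short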
# MITF TRPM1 inh: inhibitors of MITF-driven TRPM1 promoter in melanoma cells; SK-MEL-5 TRPM1 promoter luciferase, 24 h; inhibition, % at 12.5 µM; hit rate 0.83% among 330,000; AID 488899;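 active = mean inhibition across replicates of 60% or more, whatever share of single replicates reaches that level; inconclusive = some that reach 60%, reason not given; inactive = mean inhibition across replicates below 60%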
# PfHsp90 yeast 2: reduces growth (ATP signal) of yeast expressing P. falciparum Hsp90 | S. cerevisiae expressing PfHsp90, BacTiter-Glo ATP, 48 h; yeast lacking PDR1 and PDR3 efflux regulators | inhibition, % at 9.4 µM | hit rate 0.32% among 310,000 | AID 504621;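 active = every replicate shows inhibition above about 80%, whatever the replicate mean, limit read from the data; inconclusive = mean inhibition reaches the set limit but some replicate falls short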
# Glyco luc inh: N-linked glycosylation inhibition. D54 ERlucT glycosylation luciferase reporter, 24 h; percent of 100 nM tunicamycin response. reporter increase, % at 12.5 µM. hit rate 0.23% among 360,000. AID 588692;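 active = mean luciferase reporter signal, scaled so untreated is 0 and the glycosylation-blocking control 100, at or above a set limit in every replicate; inconclusive = mean reaches the limit but not every replicate does; inactive = mean below the limit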;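 note: luciferase carries N-glycosylation sites so blocking glycosylation raises the light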
# NSD2 inh: inhibitors of human histone methyltransferase NSD2; NSD2 peptide methylation, AlphaScreen, 120 min; O96028; hit rate 0.54% among 310,000; AID 743445; inhibition, % at 12.5 µM; in the data active = inhibition above about 50%
# Wnt act: activates Wnt/beta-catenin signaling in a reporter cell assay; hit rate 1.2% among 300,000; activator, plate reader; activation, % at 9.35 µM; in the data active = activation above about 30%, passing the limit was not always enough; inconclusive = no clear call, values can overlap the other calls
# Hits are given with their value; i = inactive; ? = inconclusive; nt = not tested or not shown. An excerpt weighted towards active compounds, which were near 2.9% of everything screened.
SMILES,MITF TRPM1 HTS,MITF TRPM1 inh,PfHsp90 yeast 2,Glyco luc inh,NSD2 inh,Wnt act
COc1ccc(C(=O)N2CCCC(c3ccccc3)C2)cc1 (stereo not given),i,i,i,i,i,nt
CN(Cc1cccc(C(F)(F)F)c1)Cc1nc(-c2cnccn2)no1,i,i,i,i,i,i
COc1ccccc1CNC(=O)COC(=O)c1cc(=O)c2ccccc2o1,i,i,i,i,i,i
CCOCc1c(C(=O)OCC(=O)/C(C#N)=C(\C)N)oc2ccccc12,i,i,i,i,i,i
O=C(NC1CCCCCC1)C(=S)NC1CCCCC1,i,i,i,i,i,33
CCO[C@@H]1OC(C(=O)O)=C[C@H](c2ccc(C(F)(F)F)cc2)[C@H]1CCCO,i,i,i,i,nt,i
COC(=O)[C@H]1C[C@]2(C/C=C(\C)CCC=C(C)C)c3ccccc3N[C@H]2N1,nt,nt,nt,nt,i,nt
COc1ccc(C[C@H]2CN3C(=NC[C@@H]3C(C)C)N2CCNC(=O)CCC2CCCCC2)cc1,i,i,i,i,nt,i
Nc1nnnn1/N=C/C(Br)=C/c1ccccc1,i,84.5,i,i,i,i
O=C(Cc1ccccc1)NC(=S)Nc1ccc2oc(-c3ccccc3)nc2c1,nt,nt,nt,nt,i,i
COc1ccc(NS(=O)(=O)c2cccc(C(=O)N3CCCC(C)C3)c2)cc1 (stereo not given),i,i,nt,i,i,i
O=C(Nc1ccc2c(c1)Cc1ccccc1-2)c1ccccc1F,nt,nt,i,i,i,49
CCN(CC)CCNC(=O)c1c(C)n(-c2ccccc2)c2cc(Br)c(OC)cc12,i,74.3,i,i,nt,i
O=C(NCc1ccco1)C1CCCN(c2ncccn2)C1 (stereo not given),nt,nt,nt,nt,i,nt
N#CC(C#N)=C1C=CC=CN1/C(=C\c1ccccc1Cl)C(=O)c1ccccc1,i,77,i,i,i,i
COc1ccc(-c2ccc3ccccc3n2)cc1OC,100,i,nt,i,i,31
COc1ccccc1-c1noc(-c2ccco2)n1,90,i,i,i,i,i
CCN(CC)S(=O)(=O)c1ccc(N2CCOCC2)c(NC(=O)C2=COCCO2)c1,i,i,i,i,i,i
COc1ccccc1C(=O)N1CCC2CCN(C(=O)c3ccccc3)C2C1 (stereo not given),nt,nt,nt,nt,i,i
CCN(CC)c1ccc2c(-c3ccc(S(=O)(=O)O)cc3S(=O)(=O)[O-])c3ccc(=[N+](CC)CC)cc-3oc2c1,i,i,i,i,61.3,nt
CCOC(=O)CS(=O)(=O)c1nc(-c2ccc(F)cc2)cc(C(F)(F)F)n1,i,99,i,i,nt,nt
NC(=O)C1CCCN(C(=O)c2ccc(-c3cccc(Cl)c3Cl)o2)C1 (stereo not given),i,i,i,i,i,38
N#C/C(=C\c1ccc(-c2nc3ccccc3s2)o1)C(N)=O,nt,i,i,i,i,44.0
NC(=O)c1ccccc1NC(=O)c1ccc2c(c1)OCO2,nt,i,i,i,i,42.2
CC(=O)Oc1ccc2cc(-c3nc4ccccc4n3C)c(=O)oc2c1,i,i,i,i,i,nt
SMILES,MITF TRPM1 HTS,MITF TRPM1 inh,PfHsp90 yeast 2,Glyco luc inh,NSD2 inh,Wnt act
O=c1c2ccccc2nnn1CSc1nnc2ccccn12,nt,i,nt,i,i,53
C#CC1c2ccccc2CCN1CC=C (stereo not given),nt,nt,nt,nt,nt,i
Oc1sc(C=Nc2ccccc2)c2ccccc12,i,i,i,i,nt,58
CC1OC(CC(=O)O)CC2=C1C(=O)c1c(O)cccc1C2=O (stereo not given),nt,113.0,106.0,i,95.0,i
CCCOc1ccc(-c2nc(N3CCN(CC)CC3)c3ccccc3n2)cc1,i,i,i,i,i,i
CCOC(=O)c1c(-c2ccccc2)nc2ccc(C)cn12,i,i,i,i,i,47
COc1ccc(Br)cc1C(=O)Nc1ccc(C(=O)NCC(C)C)cc1,i,i,i,i,i,i
CNc1nc(-c2ccccc2)cc(C)c1S(C)(=O)=O,i,i,i,i,i,i
Cc1cc(C(=O)COC(=O)c2ccc(F)cc2F)c(C)n1C1CC1,117.6,i,i,i,i,i
O=C(COc1ccc(F)cc1Cl)NC1CCCCCC1,?,i,i,i,i,40
Cc1ccc(Cc2c(-c3cccc(Cl)c3)nc3ccc(Br)cn23)cc1,nt,nt,nt,i,nt,40
COc1ccc(C(=O)NN/C(=N/S(=O)(=O)c2ccc(C)cc2)c2ccccc2)cc1,129.3,i,i,i,i,42.8
O=C(NCCn1ccc2ccccc21)c1ccc2c(c1)OCO2,i,i,i,i,nt,38.0
CNC(=O)/C(C#N)=C/c1ccc(-c2nc3ccccc3s2)o1,nt,nt,nt,i,i,42.9
CCn1cnc2cc(NCc3ccccc3Cl)ccc21,87,i,i,i,i,i
Nc1nnc(-c2cc3ccccc3oc2=O)s1,nt,i,i,i,i,i
O=C(NC(=S)NC1CCCCCC1)c1cncc(Br)c1,95.5,i,i,i,i,37.3
CCCn1c2ccccc2c2nc3ccccc3nc21,i,i,i,i,i,i
O=C(N/N=C/c1ccc2c(c1)OCO2)c1ccc2c(c1)OCO2,i,i,i,i,i,i
Cc1cccc(NC(=O)c2sc3nc(-c4ccccc4)cn3c2C)n1,i,i,i,i,nt,i
COc1ccccc1C(=O)NC1CCCCN(C)C1=O (stereo not given),nt,nt,nt,nt,i,i
CSc1cccc(NC(=O)c2[nH]c(C)c(C(C)=O)c2C)c1,133,i,i,i,i,i
O=C(CSc1nnc2ccccn12)c1ccc(Cl)cc1,i,i,i,i,i,36
O=C(NN=Cc1cccc(O)c1O)c1ccccc1,nt,nt,nt,i,i,i
COc1ccc(Oc2c(Cl)cnn(-c3cc(C)cc(C)c3)c2=O)cc1,nt,nt,nt,nt,i,nt
SMILES,MITF TRPM1 HTS,MITF TRPM1 inh,PfHsp90 yeast 2,Glyco luc inh,NSD2 inh,Wnt act
O=C(NCCCN1CCOCC1)c1cc(-c2ccccc2)on1,i,i,i,29.5,i,i
O=C1Nc2cc(C(=O)NCCCN3CCOCC3)ccc2S/C1=C/c1cccc(Cl)c1,i,i,i,i,i,i
CCCN1C(=O)c2ccc(C(=O)Nc3nccs3)cc2C1=O,nt,i,i,i,i,i
COC(=O)c1c(-c2ccc(F)cc2)csc1NC(=O)c1ccco1,118,i,i,i,i,nt
CC1(C(=O)N2Cc3ccccc3C2)CCN1C(=O)C1(c2ccc(Cl)cc2)CC1 (stereo not given),nt,nt,nt,i,i,i
COc1ccc2c(c1)[C@H]1[C@H](CO2)[C@H](c2ccccc2)[C@]2(C)C(=O)Nc3cc(Cl)ccc3C(=O)N12,i,i,i,64.0,nt,nt
O=C(NCC1CCN(C(=O)C(=O)c2cccs2)CC1)c1ccncc1,nt,nt,nt,nt,i,i
CSc1ccccc1NC(=O)COc1ccc2c(c1)OCO2,i,i,i,i,i,i
Cc1ccc(NC(=O)N2CCC(c3ccccc3)C2)cc1C (stereo not given),128,i,i,i,i,56
Cn1c(-c2cc3ccc(OC(=O)C(C)(C)C)cc3oc2=O)nc2ccccc21,i,i,i,i,i,34
O=C(CN1C(=O)NC2(CCCC2)C1=O)Nc1nc2c(F)cc(F)cc2s1,i,i,i,i,i,i
COC(=O)C(=Cc1ccc(-c2ccsc2C(=O)OC)o1)C(=O)OC,i,i,i,35,i,i
CC(OC(=O)c1ccco1)C(=O)Nc1nc(-c2ccccc2)cs1 (stereo not given),89,i,i,i,i,i
O=C(c1cnsn1)N1CCC(CO)(Cc2cccc(F)c2)CC1,114,i,i,i,i,50
